The results in this text go back to PubChem BioAssay (EPA / NIEHS).

By AC50 is commonly meant the midpoint of the concentration-response curve, whichever way the signal moves.

Each structure is given as a SMILES string. Inconclusive results are not listed. Activity calls are given as the source filed them. Rule for the calls, unless noted: active = hit-call score of the fitted dose curve at least 0.9, where 1 is the maximum; inactive = score below 0.9.

Assay [1] addresses Hepatocyte nuclear factor 3-beta (Homo sapiens) (UniProt Q9Y261). As to the kind of experiment: ATG_FoxA2_CIS: Attagene CIS-FACTORIAL HepG2 Assay for human Forkhead box A2 (FOXA2) (AID 2282942). The settings on record: HepG2 cis-reporter transcription factor activity, 24 h; actives raise or lower the signal. The procedure, abridged: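 Endogenous transcription factor activity was read in HepG2 cells carrying transiently transfected cis-promoter reporter units. After 24 h dosing, reporter mRNA was quantified by RT-PCR and capillary electrophoresis, and values fitted bidirectionally versus DMSO.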

Assay [2] has as its target Heat shock factor protein 1 (Homo sapiens) (UniProt Q00613). Nature of the assay: ATG_HSE_CIS: Attagene CIS-FACTORIAL HepG2 Assay for human Heat Shock Transcription Factor 1 (HSE) (AID 2282953). As to conditions: HepG2 HSE cis-reporter, Attagene RNA transcription; actives raise or lower the signal. A digest of the protocol:
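Using HepG2 with transfected cis-driven reporter constructs, compound effects on endogenous factor activity are scored as reporter mRNA change at 24 h. Detection: RT-PCR, HpaI digestion, capillary electrophoresis; bidirectional fitting to DMSO.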

A short description of assay [3]: ATG_RORE_CIS: Attagene CIS-FACTORIAL HepG2 Assay for human RAR-related Orphan Receptor Element (RORE) (AID 2282959). As to conditions: HepG2 Attagene cis-factorial RORE reporter, mRNA; actives raise or lower the signal. The procedure, abridged: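 Cells were HepG2 carrying transfected cis-regulated reporter constructs, dosed for 24 hours. Total RNA was reverse-transcribed and reporter cDNA amplified, fluorescently labeled and sized by capillary electrophoresis. Activity was fitted bidirectionally relative to DMSO.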

The nature of assay [4]: ATG_Sox_CIS: Attagene CIS-FACTORIAL HepG2 Assay for human SRY-box transcription factor (SOX) (AID 2282960). The settings on record: HepG2 Attagene cis-factorial SOX reporter, mRNA; actives raise or lower the signal. A digest of the protocol:
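Transient MRTU transfection of HepG2; 24 h compound incubation; TriZol RNA, oligo(dT) RT, PCR, 6-FAM primer extension, HpaI cut, CE. Bidirectional fit, DMSO = baseline.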

Assay [5] concerns the target Transcription factor Sp1 (Homo sapiens) (UniProt P08047). As to the kind of experiment: ATG_Sp1_CIS: Attagene CIS-FACTORIAL HepG2 Assay for human Specificity Protein 1 (Sp1) (AID 2282961). As to conditions: HepG2 Sp1 cis-reporter transcription, actives raise or lower the signal. The procedure, abridged: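 Endogenous Sp1 activity was gauged in human liver HepG2 cells bearing transfected reporter units under a cis-regulating promoter. After 24 h dosing, reporter mRNA was quantified by RT-PCR with capillary electrophoresis, and activity fitted bidirectionally versus DMSO.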

Assay [6] in a line: ATG_SREBP_CIS: Attagene CIS-FACTORIAL HepG2 Assay for human Sterol Regulatory Element Binding (SREBP) (AID 2282962). As to conditions: HepG2 Attagene cis-factorial SREBP reporter, mRNA; actives raise or lower the signal. The procedure, abridged: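 HepG2 cells transiently transfected with multiplexed cis-promoter reporter units sensing endogenous transcription factors; reporter mRNA measured 24 h after dosing by RT-PCR, 6-FAM labeling, HpaI digestion and capillary electrophoresis. Bidirectional fit versus DMSO.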

The target in assay [7] is Signal transducer and activator of transcription 3 (Homo sapiens) (UniProt P40763). Nature of the assay: ATG_STAT3_CIS: Attagene CIS-FACTORIAL HepG2 Assay for human Signal Transducer and Activator of Transcription 3 (STAT3) (AID 2282963). The settings on record: HepG2, Attagene cis-factorial STAT3 reporter transcription; actives raise or lower the signal. The procedure, abridged:
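HepG2 cells transiently transfected with multiple cis-element-driven reporter units report endogenous transcription factor activity. After 24 h compound exposure, reporter mRNA is measured by RT-PCR, 6-FAM labelling, HpaI digestion and capillary electrophoresis. Fitted bidirectionally versus DMSO.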

The nature of assay [8]: ATG_TA_CIS: Attagene CIS-FACTORIAL HepG2 Assay for human TA Basal Promoter (AID 2282964). As to conditions: HepG2 Attagene CIS-factorial TA basal promoter reporter; actives raise or lower the signal. The procedure, abridged: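 Transient MRTU transfection of HepG2 preceded 24 h compound exposure. Reporter mRNA levels were then read by RT-PCR with capillary electrophoresis, and this background-control endpoint was fitted bidirectionally to DMSO.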

The nature of assay [9]: ATG_TCF_b_cat_CIS: Attagene CIS-FACTORIAL HepG2 Assay for human T-Cell-Factor with beta-catenin (TCF/b-cat) (AID 2282965). As to conditions: HepG2 TCF/beta-catenin cis-reporter transcription, actives raise or lower the signal. The procedure, abridged:
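HepG2 cells transiently transfected with cis-promoter-driven multiplexed reporter units; reporter mRNA measured 24 h after dosing by RT-PCR, FAM labelling, HpaI digestion and capillary electrophoresis. Bidirectional fitting relative to DMSO baseline.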

Assay [10] in a line: ATG_TAL_CIS: Attagene CIS-FACTORIAL HepG2 Assay for human TAL Basal Promoter (AID 2282966).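 Note: background control endpoint measuring basal TAL promoter reporter mRNA not a specific factor.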 As to conditions: HepG2 Attagene cis-factorial TAL promoter reporter; actives raise or lower the signal. A digest of the protocol:
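In this cell-based multiplex, HepG2 liver cells bearing cis-promoter reporter constructs are dosed for 24 hours. Total RNA is reverse-transcribed and amplified, labelled fragments are sized by capillary electrophoresis, and signal changes are fitted bidirectionally versus DMSO.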

The nature of assay [11]: ATG_VDRE_CIS: Attagene CIS-FACTORIAL HepG2 Assay for human Vitamin D Receptor Element (VDRE) (AID 2282968). As to conditions: HepG2 VDRE cis-reporter transcription, actives raise or lower the signal. The procedure, abridged:
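Transiently transfected HepG2 cells carrying cis-regulated reporter transcription units were exposed for 24 h. Reporter mRNA was measured by RT-PCR with fluorescent labelling and capillary electrophoresis, and fitted in both directions against DMSO.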

Assay [12] concerns the target Transcriptional activator Myb (Homo sapiens) (UniProt P10242). Nature of the assay: ATG_Myb_CIS: Attagene CIS-FACTORIAL HepG2 Assay for human Myeloblastosis (Myb) Proto-Oncogene Transcription Factor (AID 2282986). The settings on record: HepG2 Attagene CIS-FACTORIAL Myb reporter transcription; actives raise or lower the signal. The procedure, abridged:
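Steps: transfect HepG2 with cis-regulated reporter units; dose with chemical for 24 h; isolate RNA, reverse-transcribe, PCR-amplify and FAM-label reporter sequences; digest with HpaI; resolve by capillary electrophoresis. Activity fitted in both directions relative to DMSO.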

Assay [13] deals with Nuclear respiratory factor 1 (Homo sapiens) (UniProt Q16656). As to the kind of experiment: ATG_NRF1_CIS: Attagene CIS-FACTORIAL HepG2 Assay for human Nuclear Respiratory Factor 1 (NRF1) Orphan Gene (AID 2282987). As to conditions: HepG2 NRF1 cis-element reporter, Attagene multiplex; actives raise or lower the signal. A digest of the protocol:
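Fluorescence intensity of labelled reporter cDNA fragments, resolved by capillary electrophoresis, served as readout for NRF1 cis-element activity. Transiently transfected HepG2 cells were dosed for 24 hours; activity in either direction was fitted against DMSO negative control.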

The nature of assay [14]: ATG_NFI_CIS: Attagene CIS-FACTORIAL HepG2 Assay for human Nuclear Factor I (NFI) (AID 2282989). The settings on record: HepG2 cis-regulatory reporter, NFI response element transcription; actives raise or lower the signal. A digest of the protocol: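 Reporter transcription driven by endogenous transcription factors in HepG2 cells; 24 h treatment. Quantitation by labelled RT-PCR fragments on capillary electrophoresis, gain- or loss-of-signal relative to DMSO.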

The target in assay [15] is Myc proto-oncogene protein (Homo sapiens) (UniProt P01106). Nature of the assay: ATG_Myc_CIS: Attagene CIS-FACTORIAL HepG2 Assay for human Myelocytomatosis (Myc) Proto-Oncogene Transcription Factor (AID 2282990). The settings on record: HepG2, Attagene cis-reporter transcription factor activity; actives raise or lower the signal. The procedure, abridged:
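Transiently transfected HepG2 cells bearing cis-promoter reporter units for endogenous transcription factors; 24 h exposure. Reporter mRNA measured by RT-PCR, 6-FAM primer extension, HpaI cut and capillary electrophoresis; bidirectional fit relative to DMSO.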

Assay [16] in a line: ATG_NRF2_ARE_CIS: Attagene CIS-FACTORIAL HepG2 Assay for human Nuclear Factor Erythroid 2 Related Factor 2 (NFR2) response to Antioxidant Response Elements (ARE) (AID 2282992). The settings on record: HepG2 Attagene ARE/NRF2 reporter, transcription factor activity; actives raise or lower the signal. A digest of the protocol:
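HepG2 cells transiently transfected with multiplexed cis-element reporter constructs, 24 h after chemical dosing; reporter mRNA quantified by RT-PCR, fluorescent primer extension, HpaI digestion and capillary electrophoresis. Bidirectional fit relative to DMSO.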

A short description of assay [17]: ATG_Oct_MLP_CIS: Attagene CIS-FACTORIAL HepG2 Assay for human Octamer-Binding Transcription Factor (Oct) (AID 2282993). As to conditions: HepG2 Attagene cis-factorial Oct reporter, mRNA; actives raise or lower the signal. The procedure, abridged: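 Transfected HepG2 cells, 24 h treatment. Reporter mRNA quantified by RT-PCR–capillary electrophoresis; bidirectional fitting against DMSO.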

Assay [18] deals with Cellular tumor antigen p53 (Homo sapiens) (UniProt P04637). Nature of the assay: ATG_p53_CIS: Attagene CIS-FACTORIAL HepG2 Assay for human p53 Transcription Factor (AID 2282994). As to conditions: HepG2 p53 cis-element reporter, Attagene mRNA; actives raise or lower the signal. A digest of the protocol: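 HepG2 cells transiently transfected with cis-regulated multiple reporter transcription units, dosed 24 h. Reporter mRNA measured by RT-PCR, 6-FAM primer extension, HpaI digestion and capillary electrophoresis; bidirectional fit relative to DMSO.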

Assay [19] addresses Nuclear receptor subfamily 1 group I member 2 (Homo sapiens) (UniProt O75469). As to the kind of experiment: ATG_PXR_TRANS: Attagene TRANS-FACTORIAL HepG2 Assay for human Pregnane X Receptor (PXR) (AID 2283008; active = hit-call score of the fitted dose curve at least 0.9, where 1 is the maximum). A digest of the protocol: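 HepG2 cells transiently transfected with GAL4-UAS reporter units and PXR-Gal4 chimera, exposed 24 h. Reporter mRNA quantified by RT-PCR, fluorescent labelling, HpaI digestion and capillary electrophoresis; gain of signal vs DMSO.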

Assay [20] can be described thus: ATG_XTT_Cytotoxicity: Cytotoxicity Assessment in the Attagene TRANS-FACTORIAL HepG2 Assay (AID 2283584; active = hit-call score of the fitted dose curve at least 0.9, where 1 is the maximum). The procedure, abridged: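 XTT readout of cell number in transfected HepG2 cells, 24 h post-dosing; DMSO serves as negative control and baseline, with activity taken as loss of viability signal.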

Chain of Hepatocyte nuclear factor 3-beta (Homo sapiens) (Q9Y261 whole entry, looked up): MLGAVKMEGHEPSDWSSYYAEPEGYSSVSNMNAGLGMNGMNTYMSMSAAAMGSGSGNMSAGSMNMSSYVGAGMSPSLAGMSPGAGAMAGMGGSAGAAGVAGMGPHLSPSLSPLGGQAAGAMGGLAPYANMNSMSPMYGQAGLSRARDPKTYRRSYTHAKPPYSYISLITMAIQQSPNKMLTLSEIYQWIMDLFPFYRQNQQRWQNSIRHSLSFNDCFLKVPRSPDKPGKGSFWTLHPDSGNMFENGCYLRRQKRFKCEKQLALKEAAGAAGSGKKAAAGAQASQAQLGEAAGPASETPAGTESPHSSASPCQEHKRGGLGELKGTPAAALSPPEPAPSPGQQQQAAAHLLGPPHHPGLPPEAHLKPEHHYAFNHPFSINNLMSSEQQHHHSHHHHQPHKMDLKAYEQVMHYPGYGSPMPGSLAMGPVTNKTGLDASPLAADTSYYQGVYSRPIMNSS
Chain of Signal transducer and activator of transcription 3 (Homo sapiens) (P40763 whole entry, looked up): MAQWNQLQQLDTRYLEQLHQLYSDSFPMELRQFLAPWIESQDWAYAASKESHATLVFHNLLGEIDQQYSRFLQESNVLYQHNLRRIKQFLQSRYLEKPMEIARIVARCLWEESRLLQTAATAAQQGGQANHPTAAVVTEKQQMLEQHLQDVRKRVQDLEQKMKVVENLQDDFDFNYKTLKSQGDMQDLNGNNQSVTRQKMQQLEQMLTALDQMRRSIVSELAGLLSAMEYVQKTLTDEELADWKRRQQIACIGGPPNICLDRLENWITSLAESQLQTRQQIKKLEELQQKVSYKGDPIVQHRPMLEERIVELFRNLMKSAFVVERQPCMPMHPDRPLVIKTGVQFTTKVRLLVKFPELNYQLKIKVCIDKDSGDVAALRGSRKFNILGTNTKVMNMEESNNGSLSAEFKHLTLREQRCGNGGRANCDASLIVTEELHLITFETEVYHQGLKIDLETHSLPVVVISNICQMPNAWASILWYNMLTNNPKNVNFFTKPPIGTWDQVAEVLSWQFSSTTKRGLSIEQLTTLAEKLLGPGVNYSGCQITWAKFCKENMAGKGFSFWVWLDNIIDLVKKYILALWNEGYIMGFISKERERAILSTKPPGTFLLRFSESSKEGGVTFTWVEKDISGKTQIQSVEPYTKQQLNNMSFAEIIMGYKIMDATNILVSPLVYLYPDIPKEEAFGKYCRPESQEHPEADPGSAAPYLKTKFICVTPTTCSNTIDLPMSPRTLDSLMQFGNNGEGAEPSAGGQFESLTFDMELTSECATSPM
Chain of Transcription factor Sp1 (Homo sapiens) (P08047 whole entry, looked up): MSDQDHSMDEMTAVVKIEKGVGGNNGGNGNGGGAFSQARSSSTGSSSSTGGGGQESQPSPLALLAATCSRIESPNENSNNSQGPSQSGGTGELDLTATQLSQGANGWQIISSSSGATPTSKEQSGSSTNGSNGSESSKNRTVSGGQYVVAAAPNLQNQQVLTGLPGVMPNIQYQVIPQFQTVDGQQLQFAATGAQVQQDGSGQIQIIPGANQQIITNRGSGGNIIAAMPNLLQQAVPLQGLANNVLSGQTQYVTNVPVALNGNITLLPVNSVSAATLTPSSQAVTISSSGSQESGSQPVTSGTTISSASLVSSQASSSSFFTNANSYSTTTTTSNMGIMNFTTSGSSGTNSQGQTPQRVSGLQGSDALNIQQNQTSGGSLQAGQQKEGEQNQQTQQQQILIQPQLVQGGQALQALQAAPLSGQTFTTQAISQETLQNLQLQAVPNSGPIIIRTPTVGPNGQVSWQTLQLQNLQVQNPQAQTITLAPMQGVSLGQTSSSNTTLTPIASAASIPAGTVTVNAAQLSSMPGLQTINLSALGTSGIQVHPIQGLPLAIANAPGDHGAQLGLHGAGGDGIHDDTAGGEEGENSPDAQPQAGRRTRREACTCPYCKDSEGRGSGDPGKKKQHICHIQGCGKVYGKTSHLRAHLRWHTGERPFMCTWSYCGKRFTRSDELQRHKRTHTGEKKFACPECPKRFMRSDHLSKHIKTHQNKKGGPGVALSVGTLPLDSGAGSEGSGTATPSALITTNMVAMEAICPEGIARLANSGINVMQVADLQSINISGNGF
Chain of Cellular tumor antigen p53 (Homo sapiens) (P04637 whole entry, looked up): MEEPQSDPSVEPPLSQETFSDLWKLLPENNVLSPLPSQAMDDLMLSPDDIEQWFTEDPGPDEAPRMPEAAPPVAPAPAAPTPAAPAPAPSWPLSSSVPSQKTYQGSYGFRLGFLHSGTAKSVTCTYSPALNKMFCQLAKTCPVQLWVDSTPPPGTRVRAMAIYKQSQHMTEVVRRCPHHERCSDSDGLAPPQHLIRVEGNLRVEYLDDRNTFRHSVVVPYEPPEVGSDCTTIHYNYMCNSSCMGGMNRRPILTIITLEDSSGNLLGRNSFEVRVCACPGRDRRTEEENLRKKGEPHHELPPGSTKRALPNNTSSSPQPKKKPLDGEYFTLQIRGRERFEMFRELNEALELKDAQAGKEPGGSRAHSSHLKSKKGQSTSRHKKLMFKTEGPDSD
Chain of Heat shock factor protein 1 (Homo sapiens) (Q00613 whole entry, looked up): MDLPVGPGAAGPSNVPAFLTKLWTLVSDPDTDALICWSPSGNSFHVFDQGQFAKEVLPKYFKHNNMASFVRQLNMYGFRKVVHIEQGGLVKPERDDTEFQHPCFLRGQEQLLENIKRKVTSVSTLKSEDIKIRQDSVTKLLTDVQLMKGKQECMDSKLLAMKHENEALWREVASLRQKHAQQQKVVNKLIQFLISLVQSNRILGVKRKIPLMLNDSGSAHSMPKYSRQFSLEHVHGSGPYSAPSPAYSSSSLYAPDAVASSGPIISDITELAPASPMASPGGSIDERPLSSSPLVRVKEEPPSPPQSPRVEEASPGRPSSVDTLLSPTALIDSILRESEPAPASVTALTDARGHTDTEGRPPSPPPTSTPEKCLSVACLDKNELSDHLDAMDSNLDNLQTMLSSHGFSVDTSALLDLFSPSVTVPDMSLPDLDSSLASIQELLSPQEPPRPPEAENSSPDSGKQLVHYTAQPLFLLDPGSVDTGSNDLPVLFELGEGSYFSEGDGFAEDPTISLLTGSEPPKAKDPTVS
Chain of Myc proto-oncogene protein (Homo sapiens) (P01106 whole entry, looked up): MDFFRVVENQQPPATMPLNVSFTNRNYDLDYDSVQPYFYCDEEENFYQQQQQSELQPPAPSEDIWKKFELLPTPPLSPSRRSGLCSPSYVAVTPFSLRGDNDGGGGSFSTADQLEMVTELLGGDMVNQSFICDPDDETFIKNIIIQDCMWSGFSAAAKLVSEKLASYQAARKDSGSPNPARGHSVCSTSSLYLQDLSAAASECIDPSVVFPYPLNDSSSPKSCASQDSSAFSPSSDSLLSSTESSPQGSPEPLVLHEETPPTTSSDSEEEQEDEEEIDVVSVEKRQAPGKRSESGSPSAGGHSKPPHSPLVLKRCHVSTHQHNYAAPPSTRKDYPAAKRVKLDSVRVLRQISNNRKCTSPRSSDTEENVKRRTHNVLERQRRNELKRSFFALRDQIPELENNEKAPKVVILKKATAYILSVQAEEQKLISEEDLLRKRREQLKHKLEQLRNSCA
Chain of Transcriptional activator Myb (Homo sapiens) (P10242 whole entry, looked up): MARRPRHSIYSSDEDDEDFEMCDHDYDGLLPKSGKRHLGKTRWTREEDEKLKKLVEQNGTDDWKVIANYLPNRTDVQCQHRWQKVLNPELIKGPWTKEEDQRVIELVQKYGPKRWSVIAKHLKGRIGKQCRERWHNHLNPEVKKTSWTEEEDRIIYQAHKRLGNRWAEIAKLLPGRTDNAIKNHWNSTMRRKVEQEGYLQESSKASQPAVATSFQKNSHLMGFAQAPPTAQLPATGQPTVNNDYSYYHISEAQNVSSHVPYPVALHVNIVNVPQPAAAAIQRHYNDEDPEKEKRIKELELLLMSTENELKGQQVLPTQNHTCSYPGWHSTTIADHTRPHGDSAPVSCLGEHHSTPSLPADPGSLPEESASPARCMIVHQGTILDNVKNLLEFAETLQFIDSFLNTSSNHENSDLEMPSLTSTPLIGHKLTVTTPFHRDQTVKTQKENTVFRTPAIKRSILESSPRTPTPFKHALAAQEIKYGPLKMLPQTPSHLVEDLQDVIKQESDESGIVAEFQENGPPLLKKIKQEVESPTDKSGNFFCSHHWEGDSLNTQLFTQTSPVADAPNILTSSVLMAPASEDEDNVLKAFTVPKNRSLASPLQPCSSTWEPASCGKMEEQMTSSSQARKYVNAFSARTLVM
Chain of Nuclear receptor subfamily 1 group I member 2 (Homo sapiens) (O75469 whole entry, looked up, the tested form may be a part): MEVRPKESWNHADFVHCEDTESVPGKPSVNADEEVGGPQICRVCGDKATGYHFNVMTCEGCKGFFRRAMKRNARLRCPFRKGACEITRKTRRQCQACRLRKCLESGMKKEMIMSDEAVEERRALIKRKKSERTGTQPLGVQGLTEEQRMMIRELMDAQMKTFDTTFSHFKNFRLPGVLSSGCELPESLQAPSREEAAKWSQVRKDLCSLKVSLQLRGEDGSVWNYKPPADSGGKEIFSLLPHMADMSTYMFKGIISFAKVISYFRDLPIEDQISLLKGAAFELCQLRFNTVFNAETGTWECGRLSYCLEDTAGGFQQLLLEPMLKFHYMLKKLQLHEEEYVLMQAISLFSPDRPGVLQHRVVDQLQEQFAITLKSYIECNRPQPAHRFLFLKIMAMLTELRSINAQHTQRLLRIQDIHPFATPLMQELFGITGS
Chain of Nuclear respiratory factor 1 (Homo sapiens) (Q16656 whole entry, looked up, the tested form may be a part): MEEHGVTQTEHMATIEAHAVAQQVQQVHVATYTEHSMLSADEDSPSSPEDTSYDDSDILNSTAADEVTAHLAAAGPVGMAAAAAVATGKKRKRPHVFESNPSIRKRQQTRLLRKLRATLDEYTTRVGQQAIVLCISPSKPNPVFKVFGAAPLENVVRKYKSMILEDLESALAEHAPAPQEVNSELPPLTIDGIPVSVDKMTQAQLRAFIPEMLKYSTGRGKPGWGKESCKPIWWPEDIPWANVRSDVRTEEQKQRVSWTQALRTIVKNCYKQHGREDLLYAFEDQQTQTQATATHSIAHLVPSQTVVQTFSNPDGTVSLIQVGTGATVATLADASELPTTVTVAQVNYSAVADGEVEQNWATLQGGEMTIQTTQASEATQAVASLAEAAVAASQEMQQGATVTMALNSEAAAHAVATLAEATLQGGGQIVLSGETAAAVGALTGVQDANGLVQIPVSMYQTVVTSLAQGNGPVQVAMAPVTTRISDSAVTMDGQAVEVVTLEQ

For `CC(C)(Oc1ccc(Cl)cc1)C(=O)O`, the molecule was called inactive in [1], in assay [2], in [3], in assay [4], in [5] and in assay [6]. In addition, the molecule was called inactive in assay [7], in [8], in [9], in assay [10], in assay [11] and in assay [12]. In addition, the result in assay [13], in assay [14], in assay [15], in assay [16], in assay [17] and in [18] was inactive. Moreover, the molecule was classed as inactive in assay [19] and in assay [20].
Consider `Cc1cccnc1`, for which the result in assay [1], in assay [3], in assay [4], in assay [5], in [6] and in assay [7] was inactive. For the same molecule, the molecule was classed as inactive in assay [8], in assay [9], in assay [10], in [11], in assay [13] and in assay [14]. Moreover, the result in assay [15], in assay [16], in assay [17] and in assay [19] was inactive. For the same molecule, the AC50 was 100 µM (active) in assay [2] and 164 µM (active) in assay [12].
Regarding `CC(C)(C)NC(=O)[C@@H]1CN(Cc2cccnc2)CCN1C[C@@H](O)C[C@@H](Cc1ccccc1)C(=O)N[C@H]1c2ccccc2C[C@H]1O`, the call in [2], in assay [4], in assay [5], in [6], in [7] and in assay [8] was inactive. Besides, the call in assay [9], in assay [10], in assay [11], in [12], in assay [13] and in assay [14] was inactive. Moreover, the result in assay [15], in assay [16], in [17], in [18] and in assay [20] was inactive.
As for `C[Si](C)(C)O[Si](C)(C)O[Si](C)(C)C`, the call in [1], in [2], in [3], in assay [4], in [5] and in [6] was inactive. The call in assay [7], in [8], in assay [9], in assay [10], in assay [11] and in assay [12] was inactive. Moreover, the result in assay [13], in assay [14], in assay [15], in assay [16], in assay [17] and in assay [18] was inactive. Further, the result in [19] and in assay [20] was inactive.
